High-throughput results (PubChem BioAssay)
Only some compounds are listed: those with a hit (about 8.1% of all), similar ones and a draw of the others.
ClpP mod: qHTS Assay for Activators of ClpP; ATP-dependent Clp protease proteolytic subunit (Bacillus subtilis (strain 168)), P80244; purified B. subtilis ClpP, FRET peptide cleavage, 20 min; Potency, µM (top dose mostly 57.5 µM), inactives show top-dose activity change, negative = active; hit rate 1.9% among 340,000; AID 651965, 2013; active = well fitted falling curve with a large enough effect; inconclusive = small, poorly fitted or top-dose-only effect; inactive = no such curve, though single readings can be large or run the other way; also: the source files actives as falling curves though it sought activators and does not explain the sign; nearly all actives have a fitted effect of over 65% in size
Target sequence (P80244 whole entry, looked up): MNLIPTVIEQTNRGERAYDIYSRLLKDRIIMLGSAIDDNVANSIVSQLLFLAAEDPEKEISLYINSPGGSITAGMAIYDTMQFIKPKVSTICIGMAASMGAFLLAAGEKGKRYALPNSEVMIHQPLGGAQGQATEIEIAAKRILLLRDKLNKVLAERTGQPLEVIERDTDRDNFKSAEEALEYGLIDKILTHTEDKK
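ClpP 10 microg/mL final, pH 8 Tris/KCl buffer with BSA, glycerol, Tween-20; compound pinned in; FRET-FV substrate; RT 20 min; Ex320/Em430; ΔFRET vs ADEP 5.8 microM, DMSO, no enzyme.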
VP16 counter: counter-screen for ROR gamma inhibitors: Gal4-VP16 reporter | Potency, µM (highest dose often 53.6 µM), for the others: at the highest dose activity, negative = inhibition, most hits filed as inhibitors | Drosophila S2 Gal4-VP16 UAS-luciferase, luminescence, 20 h | hit rate 3.5% among 310,000 | AID 2546;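 also: Gal4-VP16 expression switched on by copper sulfate through the metallothionein promoter; % is scaled to controls: 0 for no effect and ±100 for the full control effect; nearly all actives have a fitted effect of over 50% in size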
Sfp inh: blocks B. subtilis Sfp PPTase activity | Biochemical Sfp PPTase activity, qHTS | hit rate 3.5% among 310,000 | Potency, µM, for the others: largest response in the series, negative = inhibition, most hits filed as inhibitors | Q9F4F7 | AID 1490;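 also: the enzyme is Sfp with the accession as filed and its product quenches rhodamine fluorescence; 0% = enzyme reaction without inhibitor and -100% = no enzyme wells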
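Buffer: 50 mM Hepes-Na pH 7.6, 10 mM MgCl2, 0.01% Nonidet P-40, 0.01% BSA. Enzyme 15 nM, pre-exposed to compound 15 min; substrates then added and fluorescence change tracked over 30 min.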
RORgamma inh: inhibitors of mouse ROR gamma transcriptional activity | Potency, µM (titrated, usually from 53.6 µM), without a hit: at the highest dose activity change, negative = inhibition, hits mostly inhibitors | Drosophila S2 Gal4-RORgamma UAS-luciferase reporter, 20 h | P51450 | hit rate 5.4% among 310,000; also: % is scaled to controls: 0 for no effect and ±100 for the full control effect; nearly all actives have a fitted effect of over 60% in size
Target sequence (P51450 whole entry, looked up, the tested form may be a part): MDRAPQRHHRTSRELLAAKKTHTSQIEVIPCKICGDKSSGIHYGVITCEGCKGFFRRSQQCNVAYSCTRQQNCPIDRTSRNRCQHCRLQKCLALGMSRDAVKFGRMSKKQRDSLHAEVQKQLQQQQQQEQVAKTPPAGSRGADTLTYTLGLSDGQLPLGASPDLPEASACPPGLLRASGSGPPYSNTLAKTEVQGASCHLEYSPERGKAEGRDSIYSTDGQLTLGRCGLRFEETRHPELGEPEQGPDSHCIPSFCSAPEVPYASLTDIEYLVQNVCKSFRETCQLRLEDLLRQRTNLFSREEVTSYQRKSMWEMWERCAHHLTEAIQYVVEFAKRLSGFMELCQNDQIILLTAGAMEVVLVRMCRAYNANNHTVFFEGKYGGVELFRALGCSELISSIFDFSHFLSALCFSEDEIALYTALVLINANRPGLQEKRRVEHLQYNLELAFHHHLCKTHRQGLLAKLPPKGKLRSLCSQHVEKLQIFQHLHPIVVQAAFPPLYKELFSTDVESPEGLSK
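A Gal4/UAS one-hybrid system in insect cells: metallothionein-promoter Gal4–ROR gamma fusion plus Photinus luciferase reporter. Copper sulfate 700 uM final, 20 hr ambient incubation, luminescent detection after 10 min with reagent.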
PINK1 modulator: modulators of PINK1 expression. PINK1 immunofluorescence, high-content cytometry, 24 h. hit rate 0.2% among 410,000. Potency, µM (doses to about 76.6 µM), for inactives: at the highest dose activation (PINK1 increase), actives largely listed as activators; active = well fitted activation curve with a large enough effect; inconclusive = small, poorly fitted or top-dose-only effect; cell line not stated here; also: % of control where 0% means no effect; nearly all actives have a fitted effect of over 65% in size
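Readout is PINK1 immunofluorescence, quantified alongside mitochondrial, cell and nuclear markers by laser-scanning microplate cytometry. Cells from a stable line were exposed to compound titrations (5 concentrations) for 24 hours, with CCCP controls.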
Epigenetic derep: regulators of epigenetic silencing causing reporter derepression in mouse cells; murine LDR cells, GFP reporter derepression, 30 h; Potency, µM (top dose mostly 53.9 µM), for inactives: at the highest dose GFP activation, hits mostly activators; hit rate 0.2% among 280,000; also: % of control where 0% means no effect; nearly all actives have a fitted effect of over 60% in size
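Derepression of a silenced CMV-GFP reporter in murine LDR cells is scored by enumerating GFP-positive cells with a laser-scanning microplate cytometer after 30 hours of treatment at 37 C.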
* hit, by the source's call; ? = inconclusive; · = no result shown; [ ] = dose if it differs, or a comment. Unless noted, calls follow the shape of the dose curve; as a rule, active = well fitted curve in the direction sought with a large enough effect; inconclusive = small, poorly fitted or top-dose-only effect, or another doubt; inactive = no such curve, though single readings can be large; an effect the other way counts as inactive or inconclusive. Potency is read from the fitted curve at half-maximal effect.

SMILES	ClpP mod	VP16 counter	Sfp inh	RORgamma inh	PINK1 modulator	Epigenetic derep
COc1cc(CNc2ccc(O)cc2)cc(Br)c1OCc1ccccc1	-2.4%	?	22.4µM*	?	3.9%	?
CCCC(=O)Nc1nnc(SCC)s1	2.8%	4.4%	1.5%	?	-0.4%	-1.3%
CCOC(=O)C1CCCN(C(c2ccccn2)c2c(C)[nH]c3ccccc23)C1 (stereo not drawn)	·	-5.0%	44.7µM*	12.6µM*	5.0%	3.2%
Cc1c(F)cccc1NS(=O)(=O)c1cccs1	2.4%	·	·	·	2.3%	0.0%
COc1ccc(CCNC(=O)C(=O)NCC(c2ccco2)S(=O)(=O)c2ccc(C)cc2)cc1 (stereo not drawn)	1.9%	·	·	·	10.7%	?
COc1cc(O)c(CC=C(C)C)c(O)c1C(=O)CCc1ccc(O)cc1	-3.4%	-4.7%	17.8%	-14.2%	26.0%	0.0%
Cc1ccc(N2C(=O)C3C4C=CC(CNC(=S)Nc5ccc(F)cc5)(O4)C3C2=O)cc1 (stereo not drawn)	-1.3%	3.98µM*	14.1µM*	4.47µM*	3.4%	?
Cc1ccc(C)c(C(=O)N2CCC(C3(c4ccccn4)NC(=O)N(CC4CCCO4)C3=O)CC2)c1 (stereo not drawn)	·	·	·	·	-0.7%	·
O=C(/C=C/c1ccccc1)NC(=S)Nc1ccccc1O	·	?	-5.6%	?	2.3%	·
O=C(c1n[nH]c2c1CCCC2)N1CCOc2ccc(C(O)C(c3ccccc3)c3ccccc3)cc2C1 (stereo not drawn)	·	·	·	·	0.3%	·
CCOc1ccc(C(=O)Nc2nnc(NC(=S)Nc3ccccc3)s2)cc1	2.0%	1.58µM*	?	0.355µM*	4.3%	8.6%
O=S1(=O)c2ccccc2N=NN1Cc1cc(Cl)cc(Cl)c1	·	-16.2%	?	28.9%	·	-1.6%
Cc1ccc(NC(=O)CSc2nnc(-c3cccnc3)n2-c2ccc(C)cc2)cc1	-4.0%	?	22.3%	?	0.3%	0.0%
CCCC(Oc1ccc(Br)cc1)c1nc2c3cc(OC)c(OC)cc3nc(=S)n2[nH]1 (stereo not drawn)	-1.9%	3.55µM*	25.9%	1.26µM*	4.4%	3.8%
COc1ccc2oc(C(=O)OCC(=O)N3CCCCC3)c(C)c2c1	·	·	·	·	4.2%	·
CCOc1ccc(-c2nc(CSCC(=O)NC3CC3)c(C)o2)cc1	4.3%	?	12.2%	8.91µM*	-0.2%	·
O=C(CNC(=O)c1ccccc1Cl)OCc1cc(=O)n2ccsc2n1	?	·	·	·	-0.1%	1.5%
O=C(CCN1C(=O)/C(=C/C=C/c2ccccc2)SC1=S)Nc1nc2ccccc2s1	·	-6.6%	1.6%	-31.2%	?	1.1%
COc1ccccc1N1CCN(c2ccc(=O)n(CC(=O)NCc3ccc(F)cc3)n2)CC1	-1.5%	·	·	·	0.2%	13.4%
Cc1ccc(OCCN2C(=O)S/C(=C\c3ccc(C)o3)C2=O)cc1	-1.3%	-7.1%	17.8µM*	-24.6%	?	-1.1%
Cc1ccccc1OCC(=O)Nc1cccc(C(=O)O)c1	·	6.31µM*	12.4%	2.51µM*	1.0%	-0.3%
CCOc1ccc(-c2nc(CSCC(=O)NCc3ccco3)c(C)o2)cc1	?	25.1µM*	-18.1%	-38.3%	-1.0%	0.0%
Cc1cc2nc(Sc3c([N+](=O)[O-])nc(C)n3Cc3ccccc3)[nH]c2cc1C	2.6%	8.91µM*	12.9%	12.6µM*	-2.3%	3.1%
C/C(=C\C(=O)c1ccc(Br)cc1)NNC(=O)c1ccccc1	1.3%	·	·	·	1.3%	·
Cc1ccccc1-c1cc2c(nn1)-c1ccccc1C2=O	-1.2%	8.91µM*	-7.4%	10µM*	-0.6%	-1.0%
SMILES	ClpP mod	VP16 counter	Sfp inh	RORgamma inh	PINK1 modulator	Epigenetic derep
O=C(Nc1ccc2ccccc2n1)c1ccccc1Cl	-3.8%	?	-14.7%	12.6µM*	1.9%	·
Cc1nnc(N=c2ssnc2Cl)o1	-2.4%	·	·	·	?	·
Cc1cc(C)n(-c2cc(N3CCOCC3)ncn2)n1	0.2%	4.0%	3.9%	-5.7%	-0.4%	-1.0%
CCOc1ccc(Br)cc1CC(=O)O	-0.8%	·	·	·	0.3%	·
O=C(CCCN1C(=O)/C(=C/c2cccs2)SC1=S)Nc1ccc(O)c(C(=O)O)c1	·	?	?	-26.4%	·	4.3%
COc1ccc(S(=O)(=O)N2CCOC2CNC(=O)C(=O)NCc2ccccn2)cc1 (stereo not drawn)	-2.0%	·	·	·	0.2%	·
Fc1ccc(C(NCCc2ccccc2)c2nnc(-c3ccccc3Cl)o2)cc1 (stereo not drawn)	-1.0%	·	·	·	5.7%	1.0%
COc1cc2nccc(Oc3ccc(NC(=O)Nc4ccc(F)cc4F)c(F)c3)c2cc1OC	·	?	-6.1%	-41.0%	·	·
Cc1c(C(N)=O)nnn1-c1ccc(Br)cc1	0.6%	·	·	·	-1.8%	-3.9%
NC(=O)c1c(N)sc2c1CCCCC2	-4.3%	-5.3%	22.4µM*	-9.6%	1.1%	-2.6%
Cc1ccc(NC(=S)N/N=C2/CCCCc3ccccc32)cc1	-1.7%	-24.0%	5.7%	3.55µM*	2.7%	1.1%
Cc1ccc(C(=O)N/N=C/c2cc(C)n(-c3ccc(Br)cc3)c2C)cc1[N+](=O)[O-]	-2.9%	1.41µM*	10.9%	0.398µM*	-2.4%	1.1%
Cc1ccc(C)c(NC(=O)CCN2CCc3ccccc3C2)c1	·	1.0%	6.1%	?	0.0%	-2.4%
Cn1c(C(=O)NCc2ccc(F)cc2)cc2cc(S(=O)(=O)N3CCCCC3)ccc21	-0.3%	·	·	·	0.6%	14.3%
